Results reported in paper PMC5540273 (PLoS ONE, 2017).

Experiments:
Details in all cases: concentration: 1 μM, replicates: in singlicate; n = 1
PKAC-beta = test system: T1, PKAC-beta
T1 construct: gene PRKACB

PKMYT1 = test system: PKMYT1
PKN1 = test system: PKN1
PKN2 = test system: PKN2
PLK1 = test system: PLK1
PLK2 = test system: PLK2
PLK3 = test system: PLK3
PLK4 = test system: PLK4
PRKCD = test system: PRKCD
PRKCE = test system: PRKCE
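Also: KINOMEscan kinase panel screen.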

Row | SMILES | %Inh (PKAC-beta) [%] | %Inh (PKMYT1) [%] | %Inh (PKN1) [%] | %Inh (PKN2) [%] | %Inh (PLK1) [%] | %Inh (PLK2) [%] | %Inh (PLK3) [%] | %Inh (PLK4) [%] | %Inh (PRKCD) [%] | %Inh (PRKCE) [%]
1 | O=C(Nc1n[nH]c2nc(-c3cccs3)c(Br)cc12)C1CCCC1 [SB-743341] | 0 | 0 | 0 | 5 | 0 | 21 | 26 | 25 | 29 | 0
2 | Cn1cncc1C(=O)NC1CCN(c2ccnc(Nc3ccc(F)cc3)n2)C1 (stereo not shown) [GSK1379717] | 0 | 0 | 52 | 0 | 12 | 0 | 11 | 0 | 0 | 0
3 | COC(=O)c1cccc(NC(=O)NC2CCN(c3ccnc(Nc4ccc(F)cc4)n3)C2)c1 (stereo not shown) [GSK1379725] | 0 | 0 | 0 | 0 | 0 | 0 | 0 | 0 | 0 | 4
4 | COC(=O)c1cccc(NC(=O)NC2CCN(c3ccnc(Nc4ccc(OC)cc4)n3)C2)c1 (stereo not shown) [GSK1379746] | 0 | 0 | 11 | 0 | 0 | 0 | 0 | 0 | 0 | 8
